EWS-Fli block – EWS/Fli-driven NR0B1 reporter inhibitors, primary screen, A673 cells, NR0B1 luciferase, luminescence, MLPCN library | viability-normalised | inhibition, % at 12.6 µM | 350,000 tested, 0.67% active | AID 651661, 2012;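 active means mean inhibition of at least 50% after viability correction, with every replicate also passing that limit; inconclusive means mean reaches 50% but only one of two replicates passes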;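 further: firefly luciferase signal divided by Alamar Blue viability fluorescence both relative to DMSO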
TROY NFkB inh – inhibitors of TROY-driven NF-kB signaling, primary screen, Q293 LMP1-TROYcd cells, NF-kB luciferase, uHTS; inhibition, % at 10 µM; 360,000 tested, 0.98% active; Q293 LMP1-TROYcd NF-kB luciferase reporter, 4 h;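 active means compounds whose plate-normalised and pattern-corrected inhibition of the luciferase reporter signal at the single screening dose is 50% or more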
LGR2 antag – inhibitors of bursicon-induced LGR2 CRE-luciferase signal, primary screen, cell-based, HEK293, CRE-luciferase reporter, bursicon stimulation; inhibition, % at 9.99 µM; Drosophila bursicon receptor LGR2 (rickets); bursicon-stimulated, 4 h; 380,000 tested, 0.35% active;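 active means drop in luminescence signal, shown as inhibition above about 50% in the replicate tests, limit read from the data, passing the limit was not always enough; inconclusive means probably only some replicates passing the limit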;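 further: agonist challenge used bursicon conditioned medium at about half maximal strength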
TWEAK-Fn14 inh – inhibitors of TWEAK-Fn14 signaling, primary screen, luciferase reporter cells, uHTS | inhibition, % at 10 µM | TWEAK-stimulated Fn14 reporter cells, luciferase luminescence, 8 h | AID 1159606, 2016 | 360,000 tested, 2% active; in the data active means inhibition above about 50%
EBV LMP1 NFkB – EBV LMP1-driven NF-kappaB luciferase reporter inhibitors, primary screen, cell-based, luminescence, single point; inhibition, % at 12.5 µM; AID 504558, 2011; LMP1-induced NF-kappaB luciferase reporter cells; 350,000 tested, 0.69% active; in the data active means inhibition above about 41%; inconclusive means no clear call, values can overlap the other calls;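 further: 0% = neutral control wells and 100% = reference inhibitor control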
* = called active by the depositor. In the library only some 2.5% were active in any assay of this set; here they are far more common.

Results for CC(=O)c1cccc(-c2ccnc3c2CC(C(=O)NCc2ccco2)O3)c1 (configuration not stated) ?
EWS-Fli block: 48.6; TROY NFkB inh: 24.7; LGR2 antag: -13.1; TWEAK-Fn14 inh: 14.1

Results for CCc1cc(-c2[nH]ncc2-c2ccc(OC)cc2)c(O)cc1O ?
EWS-Fli block: -15.3; TROY NFkB inh: 48.8; LGR2 antag: 36.1; TWEAK-Fn14 inh: 64.0*; EBV LMP1 NFkB: 10.1

Results for C[C@@H]1CN([C@@H](C)CO)C(=O)c2cc(NC(=O)Cc3ccccc3)ccc2O[C@@H](C)CCCCO[C@@H]1CN(C)S(=O)(=O)c1cn(C)cn1 ?
EWS-Fli block: -6.1; LGR2 antag: -11.1

What do the screens show for `CCS(=O)(=O)Nc1ccc(C2=NN(C(=S)Nc3ccccc3)C(c3ccco3)C2)cc1` (configuration not stated)?
TROY NFkB inh: -3.5; LGR2 antag: -17.6; TWEAK-Fn14 inh: 0.2; EBV LMP1 NFkB: 0.3

What do the screens show for `O=c1oc2ccc(Br)cc2cc1S(=O)(=O)c1ccc(F)cc1`?
TROY NFkB inh: 17.0; TWEAK-Fn14 inh: 91.0*; EBV LMP1 NFkB: 2.6

How did CC1(C(=O)NCc2ccco2)Cc2c(-c3ccccc3)ccnc2O1 (configuration not stated) do in these assays?
EWS-Fli block: 59.4*; TROY NFkB inh: 21.1; LGR2 antag: 1.7; TWEAK-Fn14 inh: 10.3

What do the screens show for `NC(=O)c1c(NC(=O)c2ccccc2)sc2c1CCc1ccccc1-2`?
TROY NFkB inh: -30.1; LGR2 antag: -95.1; TWEAK-Fn14 inh: 56.1*; EBV LMP1 NFkB: -51.2

What do the screens show for `Cc1nn(C)c(C)c1CNC(=O)c1cnn2c1NC(c1ccccc1)CC2C(F)(F)F` (configuration not stated)?
TROY NFkB inh: -7.2; LGR2 antag: 13.1; TWEAK-Fn14 inh: -21.8; EBV LMP1 NFkB: -2.4

What do the screens show for `O=C(c1ccco1)N1CCN(C(=O)c2ccco2)C1=S`?
EWS-Fli block: -9.1; TROY NFkB inh: 27.2; LGR2 antag: 83.0*; TWEAK-Fn14 inh: 50.7*; EBV LMP1 NFkB: -4.6

Results for C[C@@H]1CN([C@H](C)CO)S(=O)(=O)c2ccc(C3=CCCC3)cc2O[C@@H]1CN(C)S(C)(=O)=O ?
EWS-Fli block: 1.7; LGR2 antag: 6.2

How did O=C(Nc1cccc(C(F)(F)F)c1)Oc1ccc(Cl)c2cccnc12 do in these assays?
EWS-Fli block: 12.6; TROY NFkB inh: 47.9; LGR2 antag: 6.0; TWEAK-Fn14 inh: 74.0*; EBV LMP1 NFkB: 10.7

Results for C/C(=N\Nc1cc(C)nc(-c2ccccc2O)n1)c1ccccc1O ?
EWS-Fli block: -13.7; TROY NFkB inh: 16.0; LGR2 antag: 2.7; TWEAK-Fn14 inh: 54.8*; EBV LMP1 NFkB: -13.2

Results for COc1cccc(C#Cc2ccc3c(c2)[C@H]2[C@H](CCN2C(=O)Cc2ccccc2)[C@H](CO)N3)c1 ?
LGR2 antag: 23.2

Results for COCC(=O)N(C)C[C@@H]1Oc2cc(-c3ccc(F)cc3)ccc2S(=O)(=O)N([C@@H](C)CO)C[C@H]1C ?
EWS-Fli block: -17.7; LGR2 antag: -7.5

What do the screens show for `COc1ccc2c3c(cccc13)C(=O)CC2`?
EWS-Fli block: 10.2; TROY NFkB inh: 28.1; LGR2 antag: 30.5; TWEAK-Fn14 inh: 62.9*; EBV LMP1 NFkB: 0.8

How did Cc1ccc(C)c(N2CCN(S(=O)(=O)c3ccc4c(c3)CCN4C(=O)CCC(=O)O)CC2)c1 do in these assays?
EWS-Fli block: 9.3; TROY NFkB inh: 0.3; LGR2 antag: 25.1; TWEAK-Fn14 inh: -10.5; EBV LMP1 NFkB: 85.5*

What do the screens show for `C/C=C/c1ccc2c(c1)O[C@@H](CN(C)C(=O)C1CC1)[C@H](C)CN([C@H](C)CO)S2(=O)=O`?
EWS-Fli block: 5.6; LGR2 antag: 3.7

What do the screens show for `CC1(C)SC(=S)N(NC(=O)Nc2cccc3ccccc23)C1N(O)C(=O)Nc1ccccc1` (configuration not stated)?
EWS-Fli block: 3.8; TROY NFkB inh: 55.4*; LGR2 antag: 1.4; TWEAK-Fn14 inh: 22.1; EBV LMP1 NFkB: 4.6

Results for CCOc1ccc(NC(=O)CSc2nnc(-c3ccccc3)n2N)cc1 ?
TROY NFkB inh: -3.6; LGR2 antag: 13.5; TWEAK-Fn14 inh: 6.9; EBV LMP1 NFkB: -11.2

What do the screens show for `Cc1noc(C)c1S(=O)(=O)Nc1ccc2c(c1)C(=O)N([C@@H](C)CO)C[C@@H](C)[C@@H](CN(C)Cc1ccc3c(c1)OCO3)OCCCC[C@@H](C)O2`?
EWS-Fli block: -0.7; LGR2 antag: -13.7

How did COc1ccc2nc(SCC(=O)Nc3ccc4c(c3)OCCO4)[nH]c2c1 do in these assays?
TROY NFkB inh: 69.3*; LGR2 antag: -8.5; TWEAK-Fn14 inh: 89.1*; EBV LMP1 NFkB: 13.8

How did O=C(NC1CC2CCC(C1)N2Cc1nnnn1Cc1ccco1)NC12CC3CC(CC(C3)C1)C2 (configuration not stated) do in these assays?
TROY NFkB inh: 1.0; TWEAK-Fn14 inh: -3.5; EBV LMP1 NFkB: 8.0

What do the screens show for `CC(=O)NCCNC(=O)C1(C)Cc2c(-c3ccccc3)ccnc2O1` (configuration not stated)?
EWS-Fli block: -2.0; TROY NFkB inh: 0.6; LGR2 antag: -9.4; TWEAK-Fn14 inh: 8.2

What do the screens show for `Cc1ccccc1N1C(=O)[C@@H]2Cc3ccccc3CN2C1=O`?
TROY NFkB inh: -8.3; TWEAK-Fn14 inh: -6.8; EBV LMP1 NFkB: -0.3

Results for Cc1cc(C(=O)COC(=O)C23CC4CC(CC(O)(C4)C2)C3)c(C)n1-c1c(C)n(C)n(-c2ccccc2)c1=O ?
EWS-Fli block: -7.1; TROY NFkB inh: 1.3; LGR2 antag: -5.7; TWEAK-Fn14 inh: -19.7; EBV LMP1 NFkB: 1.6

How did COCC(=O)N(C)C[C@H]1Oc2ncc(-c3ccc(F)cc3)cc2C(=O)N([C@@H](C)CO)C[C@@H]1C do in these assays?
EWS-Fli block: -10.2; LGR2 antag: -6.1

Results for O=C(/C=C\c1ccco1)Nc1nc(-c2ccc3ccccc3c2)cs1 ?
EWS-Fli block: 7.2; TROY NFkB inh: 48.0; LGR2 antag: 54.6*; TWEAK-Fn14 inh: 83.3*; EBV LMP1 NFkB: 10.0

Results for Cc1ccc(C2=NN(C(=S)Nc3ccccc3)C(c3ccco3)C2)cc1 (configuration not stated) ?
TROY NFkB inh: 56.8*; TWEAK-Fn14 inh: 48.4; EBV LMP1 NFkB: -69.7

What do the screens show for `C[C@@H]1CN([C@@H](C)CO)S(=O)(=O)c2ccc(-c3ccc(F)cc3)cc2O[C@@H]1CN(C)C(=O)c1ccccc1F`?
EWS-Fli block: -1.8; LGR2 antag: 3.6

What do the screens show for `Cc1ccc(S(=O)(=O)Nc2ccc(Cl)cc2)cc1NC(=O)c1cc2c(s1)CCCC2`?
TROY NFkB inh: 61.8*; LGR2 antag: -1.0; TWEAK-Fn14 inh: 72.4*; EBV LMP1 NFkB: -6.1

What do the screens show for `Cc1ccc(C2CC(C(F)(F)F)n3nc(C(=O)NCc4c(C)nn(C)c4C)c(Cl)c3N2)cc1` (configuration not stated)?
TROY NFkB inh: 58.1*; TWEAK-Fn14 inh: 34.1; EBV LMP1 NFkB: 35.4

Bioassay records deposited in PubChem by several laboratories.
